KB-3-1 tox = kills parental KB-3-1 adenocarcinoma cells. Potency, µM (series often up to 46.1 µM), most hits filed as cytotoxic. KB-3-1 viability, CellTiter-Glo ATP luminescence, 72 h. AID 1347075. actives 1.4% (n = 400,000); further: on the % scale 0 is the no-effect control and ±100 the full control effect; nearly all actives have a fitted effect of over 60% in size
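Luminescent ATP read-out (CellTiter-Glo) measures survival of drug-naive KB-3-1 cells after 72 h compound exposure at 37 °C. Titration series was screened from lowest to highest concentration, with DMSO vehicle plates as background controls.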
KB-V1 MDR tox = KB-V1 MDR subline cytotoxicity; KB-V1 MDR cells viability, CellTiter-Glo, 72 h; Potency, µM (series often up to 46.1 µM), actives largely listed as cytotoxic; actives 3.4% (n = 400,000); further: on the % scale 0 is the no-effect control and ±100 the full control effect; nearly all actives have a fitted effect of over 60% in size
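Compound-treated KB-V1 multidrug-resistant cells, 72 h, 37 degrees C; viability by CellTiter-Glo. Fitted qHTS curves give the values.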
ELG1 DNA repair = inhibitors of ELG1-dependent DNA repair in HEK293T cells; HEK293T ELG1-luciferase reporter, luminescence, 16 h; DNA damage induced by 5-fluorouridine; Potency, µM (titrated, usually from 46.1 µM), without a hit: at the highest dose activity change, negative = inhibition, most hits filed as inhibitors; actives 2.3% (n = 330,000); AID 504467; further: on the % scale 0 is the no-effect control and ±100 the full control effect; nearly all actives have a fitted effect of over 55% in size
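DMSO vehicle served as the neutral condition. Each well held 2,000 cells given 5-fluorouridine plus compound; after 16 hr at 37 °C/5% CO2, ONE-Glo was added and luciferase measured 30 min later.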
MCF10A rereplic = inducers of DNA re-replication in MCF 10A breast cells | MCF 10A DNA re-replication, Hoechst nuclear intensity, 48 h | Potency, µM (doses to about 46.1 µM), for the others: top-dose activity, positive = re-replication, usual class: activators | actives 2.9% (n = 350,000); further: % of control where 0% means no effect; nearly all actives have a fitted effect of over 50% in size
SW480 rereplic = DNA re-replication induction in SW480 cells. SW480 DNA re-replication, Hoechst DNA content imaging, 48 h. actives 1.8% (n = 340,000). Potency, µM (series often up to 46.1 µM), inactives show top-dose re-replication activation, most hits filed as activators. AID 624297; further: % of control where 0% means no effect; nearly all actives have a fitted effect of over 55% in size
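Image-based read-out: total Hoechst fluorescence of nuclei (405 nm excitation, 500-530 nm emission), with hits raising the fraction of high-intensity nuclei. SW480 colon cells incubated 48 hr with compounds at 37 C.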
Active calls of the source: *; i = inactive; ? = inconclusive; / = no result given; [ ] = another dose, or the depositor's remark. Only some compounds are listed: those with a hit (about 8.1% of all), similar ones and a draw of the others. The call rests on the fitted dose curve; in most records, active means well fitted curve in the direction sought with a large enough effect; inconclusive means small, poorly fitted or top-dose-only effect, or another doubt; inactive means no such curve, though single readings can be large; an effect the other way counts as inactive or inconclusive. Potency means the concentration at half of the fitted maximal effect.

SMILES | KB-3-1 tox | KB-V1 MDR tox | ELG1 DNA repair | MCF10A rereplic | SW480 rereplic
Cc1ccc(-c2cc(C(=O)O)c3cc(Br)ccc3n2)o1 | i | ? | 9% | ? | -5%
C[C@H](CO)N1C[C@H](C)[C@@H](CN(C)C(=O)Nc2ccccc2)Oc2c(NS(=O)(=O)c3cn(C)cn3)cccc2C1=O | i | i | 12% | ? | 0%
CCC(NC(=O)CCCc1ccccc1)c1ccccc1 (configuration not stated) | i | 18µM* | 9% | ? | -52%
O=C1C=CC(=O)c2c(O)c(N3CCN(CCO)CC3)c(Cl)c(O)c21 | 5.2µM* | ? | / | 0% | 0.65µM*
COc1cc(/C=N/Nc2ccccc2)ccc1O | i | i | 13% | ? | 24%
COc1ccc(C(CNC(=O)COc2ccccc2C)N2CCOCC2)cc1 (configuration not stated) | i | 18µM* | -1% | 0% | 3%
CN(Cc1nc2ccccc2c(=O)[nH]1)C(=O)c1cc(-c2ccc(Br)cc2)nc2ccccc12 | i | 15µM* | / | ? | 21%
COc1cc(NC(=S)NC(=O)C(C)C)ccc1NC(=O)c1cc2ccccc2o1 | i | i | ? | 8.2µM* | ?
COc1ccc(CCNC(=S)N2CCC(C(=O)c3ccc(F)cc3)CC2)cc1OC | ? | 4.1µM* | 9.2µM* | -1% | -15%
Cc1cc(C(=O)COC(=O)c2ccccc2O)c(C)n1CC1CCCO1 (configuration not stated) | i | ? | ? | 12% | -15%
CCOC(=O)N1CCN(C(=O)COc2ccc(S(=O)(=O)Nc3ccc(OCC)cc3)cc2)CC1 | 21µM* | i | ? | 2% | 5%
COc1ccccc1OCC(=O)Nc1ccccc1C(=O)N1CCCCC1 | ? | ? | 4% | 5% | -1%
Cc1ccc(NC(=O)CC(C)CC(=O)NCc2ccccc2)cc1Cl (configuration not stated) | i | i | -15% | 1% | ?
CCOC(=O)c1cnn(C)c1NC(=O)c1ccc([N+](=O)[O-])cc1 | i | i | 0% | 5% | -8%
COc1ccccc1C(CNC(=O)c1cccc(S(=O)(=O)N2CCCc3ccccc32)c1)N(C)C (configuration not stated) | i | 5.8µM* | / | 25% | 5%
O=C(COc1ccccc1[N+](=O)[O-])Nc1ccc(N2CCN(C(=O)c3cccs3)CC2)cc1 | i | 9.2µM* | 18µM* | 22% | 1%
CCOCCCn1c(=N)c(C(=O)NCc2ccccc2)cc2c(=O)n3ccccc3nc21 | i | i | / | / | /
C[C@@H]1CN([C@H](C)CO)C(=O)c2cc(Br)cnc2O[C@@H]1CN(C)C(=O)c1ccccc1 | i | i | / | / | /
Cc1cccc(CSc2nc(-c3cccc(C)c3)nc3c2Cc2c(CO)cnc(C)c2O3)c1 | i | i | / | / | /
Nc1nc(N)c(-c2cccc(C(F)(F)F)c2)c(Cc2cccc(C(F)(F)F)c2)n1 | 7.3µM* | ? | / | ? | ?
CC(Sc1nc2ccccc2n1C)C(=O)NC(c1ccccc1)c1ccccc1 (configuration not stated) | i | 8.2µM* | -4% | ? | ?
COc1ccccc1NC(=O)c1cc2cc(Br)ccc2cc1O | 18µM* | ? | -17% | ? | -3%
Cc1c(Cl)c([N+](=O)[O-])nn1CC(=O)NCc1cccs1 | i | 18µM* | ? | -3% | -14%
Cc1cccc(NC(=O)c2cc(S(=O)(=O)N3CCCCC3)ccc2Cl)n1 | i | i | -19% | ? | ?
COc1cc(SC)ccc1C(=O)N1CCn2c3c(c4cc(C)ccc42)CCCC31 (configuration not stated) | i | i | / | / | /
SMILES | KB-3-1 tox | KB-V1 MDR tox | ELG1 DNA repair | MCF10A rereplic | SW480 rereplic
C/C(=N/NC(=O)c1ccc(C(C)(C)C)cc1)c1ccccn1 | 2.6µM* | ? | / | ? | ?
CCN(Cc1ccc2c(c1)OCO2)C(=O)/C=C/c1cccc(Br)c1 | ? | i | -10% | ? | 9%
COCC(=O)OCC(=O)c1cc(C)n(-c2ccc(Br)cc2)c1C | i | i | 3% | -4% | -24%
Cc1ccc(C)c(NC(=O)CN2C(=O)C3CC=CCC3C2=O)c1 (configuration not stated) | i | i | / | / | /
COc1ccccc1-c1ccc([C@@H]2C[C@H]3[C@@H](CN2)CON3C)cc1 | i | i | / | / | /
CC1Cc2cc(S(=O)(=O)NCCc3ccccc3)ccc2N1C(=O)C1CC1 (configuration not stated) | i | i | 4% | ? | 8%
Cn1nnnc1Sc1ncnc2scc(-c3ccccc3Cl)c12 | ? | i | ? | ? | 23%
O=C(Cn1[nH]c(=O)c2ccccc2c1=O)OCC(=O)c1ccccc1 | i | i | ? | -13% | 2%
COc1cc(NC(=O)CC2C(=O)OCCN2Cc2ccccc2)cc(OC)c1 (configuration not stated) | i | i | / | / | /
O=C(NCCN1CCN(c2ccccc2)CC1)c1cccn2c(=O)c3cc(Cl)ccc3nc12 | i | i | -12% | 4.1µM* | -1%
Cc1ccc(C(C(=O)NC2CCCCC2)N(C(=O)Cc2c[nH]c3ccccc23)c2ccccc2)o1 (configuration not stated) | 18µM* | 4.1µM* | 4% | ? | 14%
CCCCCCCCCC[n+]1cccc(Br)c1 | ? | i | / | / | /
CC[n+]1ccc(C[n+]2ccccc2)c2ccccc21 | i | i | 1% | 1% | -3%
Cc1ccc(N(Cc2ccccc2)C(=O)c2cc(S(=O)(=O)N3CCOCC3)ccc2F)cc1 | i | 9.2µM* | 16% | 20% | -1%
O=C(CCl)N1N=C(c2cccs2)CC1c1ccco1 (configuration not stated) | ? | ? | 23µM* | 18µM* | 12µM*
COc1ccc(N2CCN(C(=O)CCc3ccc(S(=O)(=O)NC(C)(C)C)cc3)CC2)cc1 | ? | 15µM* | ? | -3% | ?
CN(CC(=O)Nc1c(Cl)cccc1Cl)C(=O)c1ccc(-n2cncn2)c([N+](=O)[O-])c1 | i | i | 28% | 0% | ?
CCC[C@H]1CN(c2ccc(Br)cc2)C(=O)[C@@H]1CC(=O)Nc1ccccc1 | ? | i | / | / | /
Cc1nn(-c2ccccc2)c(C)c1/C=N/NC(=O)CSc1nnc(-c2ccccc2)n1-c1ccc(Cl)cc1 | i | i | ? | ? | -4%
COC(=O)c1cccc(NC(=O)CSc2nc3cccnc3n2C)c1 | i | 18µM* | 13µM* | 23% | 0%
COc1ccc(N(CC(=O)Nc2cc(C)on2)S(=O)(=O)c2ccc(Cl)cc2)cc1 | i | i | -10% | 1% | 1%
Cc1cccc(C)c1NC(=O)C(C1CC1)n1c(-c2ccc(-c3ccccc3)cc2)nc2ccccc21 (configuration not stated) | i | i | / | / | /
CC(C)c1ccc(NC(=O)C2CCC(CNC(=O)[C@@H]3Cc4ccccc4CN3)CC2)cc1 (some centres not stated) | i | ? | ? | 15µM* | ?
Cc1nn(-c2ccccc2)c(C)c1C(=O)OCC(O)=C(C#N)c1nc2ccccc2[nH]1 | i | i | / | 18µM* | ?

Compound activity: PubChem BioAssay, National Center for Advancing Translational Sciences (NCATS)
